Results: PubChem BioAssay (Tox21)
“And” between values parts separate entries of the source, which are not always exact repeats. Identical values can stand only once. Records with an inconclusive call do not appear. The source made the active and inactive calls. Unless noted, calls come from the whole dose curve.
% is set by controls: 0 for no effect and ±100 for the full control effect; potency is the fitted concentration of half-maximal effect.

Assay: qHTS assay for small molecule agonists of the antioxidant response element (ARE) signaling pathway (AID 743202; active = well fitted activation curve with a large enough effect in the signal ratio in the repeat runs, not every such curve was filed as active; the % refers to the signal ratio)
Conditions: HepG2 ARE-bla reporter, beta-lactamase FRET, 16 h; series mostly up to 73.3 µM; activation: at the top concentration
In short: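 Compounds delivered in DMSO to ARE-bla HepG2 cells (2,000 cells/well, pre-incubated 5 h) and left 16 h at 37 C. LiveBLAzer B/G FRET substrate then added for 2 h at RT before fluorescence reading.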
In the case of `CC(C)[C@H](C(=O)O[C@H](C#N)c1cccc(Oc2ccccc2)c1)c1ccc(Cl)cc1`, the “activation” value is reported as -0.879% (inactive). In the case of `O=[N+]([O-])c1c2ccccc2cc2ccccc12`, the Potency is reported as 21.4 µM (active). With `CCCCCCCCCBr` the “activation” value was -9.63% [at 94.8 µM] (inactive). With `CC[C@H]1C[C@@H]2C[C@H]3c4[nH]c5ccc(OC)cc5c4CCN(C2)[C@@H]13` the “activation” value was -1.09% (inactive). In the case of `CC1(c2ccc(Oc3ccccc3)cc2)OC(=O)N(Nc2ccccc2)C1=O` (stereo not drawn), the Potency is reported as 0.615 µM (active). For `c1ccc(OCC2CO2)cc1` (stereo not drawn), the “activation” value was 1.21% [at 94.8 µM] (inactive). In the case of `CN(C)C(=S)[S-].CN(C)C(=S)[S-].[Cu+2]`, the Potency is reported as 1.49 µM (active). In the case of `O=C/C(Cl)=C(/Cl)C(=O)O`, the Potency is reported as 38.5 µM (active) and 27.3 µM (active). In the case of `C[C@]12Cc3nonc3C[C@@H]1CC[C@@H]1[C@@H]2CC[C@@]2(C)[C@H]1CC[C@]2(C)O`, the Potency is reported as 8.41 µM (active).

Assay: qHTS assay for small molecule agonists of the antioxidant response element (ARE) signaling pathway - cell viability counter screen (AID 743203); note: nearly all actives have a fitted effect of over 55% in size
Conditions: ARE-bla HepG2 viability, CellTiter-Glo luminescence, 16 h; series mostly up to 73.3 µM; viability change, negative = cytotoxic: at the top concentration
In short: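 Seeded at 2,000 cells/well, ARE-bla HepG2 cells were incubated 5 hrs before compound addition. After 16 hrs of treatment at 37C with 5% CO2, CellTiter-Glo reagent was added and luminescence read 30 min later.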
With `O=[N+]([O-])O.O=[N+]([O-])O.[Cd]` the Potency was 0.611 µM (active). In the case of `C[C@@H]1CC[C@@]2(OC1)O[C@H]1[C@@H](O)[C@H]3[C@@H]4CC[C@H]5C[C@@H](O[C@@H]6O[C@H](CO)[C@H](O[C@@H]7O[C@H](CO)[C@@H](O)[C@H](O[C@@H]8OC[C@@H](O)[C@H](O)[C@H]8O)[C@H]7O[C@@H]7O[C@H](CO)[C@@H](O)[C@H](O[C@@H]8O[C@H](CO)[C@@H](O)[C@H](O)[C@H]8O)[C@H]7O)[C@H](O)[C@H]6O)[C@H](O)C[C@]5(C)[C@H]4CC[C@]3(C)[C@H]1[C@@H]2C`, the Potency is reported as 20.5 µM (active). For `CCCCCCCCCCCCCCCC[N+](C)(C)C`, the Potency was 29.5 µM (active) and 24.3 µM (active) and 29.8 µM (active). In the case of `CCOC(=O)C1(c2ccccc2)CCN(CCC(C#N)(c2ccccc2)c2ccccc2)CC1`, the “viability change, negative = cytotoxic” value is reported as 11.5% (inactive). In the case of `C=CC(=O)OCC(COC(=O)C=C)(COC(=O)C=C)COC(=O)C=C`, the Potency is reported as 43.3 µM (active). With `CCCCCCCCCC[N+](C)(C)CCCCCCCCCC` the Potency was 43.3 µM (active). In the case of `CC(C)[C@H](C(=O)O[C@H](C#N)c1cccc(Oc2ccccc2)c1)c1ccc(Cl)cc1`, the “viability change, negative = cytotoxic” value is reported as -18.8% (inactive). In the case of `CC[C@H](C)[C@H]1O[C@]2(C=C[C@@H]1C)C[C@@H]1C[C@@H](C/C=C(\C)[C@@H](O[C@H]3C[C@H](OC)[C@@H](O[C@H]4C[C@H](OC)[C@@H](O)[C@H](C)O4)[C@H](C)O3)[C@@H](C)/C=C/C=C3\CO[C@@H]4[C@H](O)C(C)=C[C@@H](C(=O)O1)[C@]34O)O2`, the Potency is reported as 11.4 µM (active). With `CN(C)S(=O)(=O)N(SC(F)(Cl)Cl)c1ccccc1` the Potency was 8.63 µM (active). For `CCCOCC(=Nc1ccc(Cl)cc1C(F)(F)F)n1ccnc1`, the Potency was 13.7 µM (active). For `CC1(C)CN=C(NN=C(/C=C/c2ccc(C(F)(F)F)cc2)/C=C/c2ccc(C(F)(F)F)cc2)NC1`, the Potency was 8.63 µM (active). In the case of `Cc1cc(N=Nc2ccccc2C)ccc1N`, the “viability change, negative = cytotoxic” value is reported as -29% (inactive). For `CC(=O)[O-].CC(=O)[O-].[Hg+2]`, the Potency was 1.22 µM (active). For `CCCCCCCCCBr`, the “viability change, negative = cytotoxic” value was -1.1% [at 94.8 µM] (inactive). With `CC[C@H]1C[C@@H]2C[C@H]3c4[nH]c5ccc(OC)cc5c4CCN(C2)[C@@H]13` the “viability change, negative = cytotoxic” value was -3.59% (inactive). In the case of `[Cd+2].[Cl-].[Cl-]`, the Potency is reported as 692 nM (active) and 545 nM (active). For `c1ccc2cc3c(cc2c1)-c1cccc2cccc-3c12`, the “viability change, negative = cytotoxic” value was 5.07% (inactive). With `CC1(c2ccc(Oc3ccccc3)cc2)OC(=O)N(Nc2ccccc2)C1=O` (stereo not drawn) the Potency was 24.5 µM (active). With `[CH3][Hg][Cl]` the Potency was 8.61 µM (active). For `O=C(CBr)c1ccc(O)cc1`, the “viability change, negative = cytotoxic” value was 0.624% (inactive). In the case of `O=[N+]([O-])c1cc(C(F)(F)F)c(Cl)c([N+](=O)[O-])c1Cl`, the Potency is reported as 1.72 µM (active). In the case of `O=C(O)c1cc[c]([Hg][Cl])cc1`, the Potency is reported as 54.5 µM (active). With `O=[N+]([O-])c1ccc2ccc3cccc4ccc1c2c34` the “viability change, negative = cytotoxic” value was -6.91% (inactive). In the case of `CCCCOCN(C(=O)CCl)c1c(CC)cccc1CC`, the Potency is reported as 48.6 µM (active). In the case of `COC12CC[C@@]3(C[C@@H]1C(C)(O)C(C)(C)C)[C@H]1Cc4ccc(O)c5c4[C@@]3(CCN1CC1CC1)[C@H]2O5` (stereo partly drawn), the Potency is reported as 68.1 µM (active). With `C[C@@H]1O[C@@H](O[C@@H]2C=C3CC[C@@H]4[C@H](CC[C@]5(C)[C@@H](c6ccc(=O)oc6)CC[C@]45O)[C@@]3(C)CC2)[C@H](O)[C@H](O)[C@H]1O` the Potency was 0.0211 µM (active). For `COc1cc(C=O)cc2c1[C@H](COC(N)=O)[C@]1(OC(C)=O)ON2C[C@H]2[C@@H]1N2C(C)=O`, the Potency was 0.154 µM (active). With `O=C1c2ccccc2C(=O)C1C(=O)C(c1ccccc1)c1ccc(Cl)cc1` (stereo not drawn) the Potency was 30.6 µM (active). For `c1ccc(OCC2CO2)cc1` (stereo not drawn), the “viability change, negative = cytotoxic” value was 12.4% [at 94.8 µM] (inactive). In the case of `CCCCCCCCCCCCCC[P+](CCCCCC)(CCCCCC)CCCCCC` (tested in a mixture with another compound), the Potency is reported as 10.9 µM (active). In the case of `CN(C)C(=S)[S-].CN(C)C(=S)[S-].[Cu+2]`, the Potency is reported as 3.33 µM (active). With `O=C/C(Cl)=C(/Cl)C(=O)O` the Potency was “inactive”. For `C[C@]12Cc3nonc3C[C@@H]1CC[C@@H]1[C@@H]2CC[C@@]2(C)[C@H]1CC[C@]2(C)O`, the “viability change, negative = cytotoxic” value was -0.59% (inactive). In the case of `CCCN(CC)CC1COC2(CCC(C(C)(C)C)CC2)O1` (stereo not drawn), the “viability change, negative = cytotoxic” value is reported as -9.55% (inactive).
